Rows were chosen to be rich in hits. Some 2.3% of all compounds tested hit in one or more screens of this group.
CHO-K1 Ca PAM: nonselective activator or artifact in parental CHO-K1 calcium assay | AID 602247 | ATP EC20, Fluo-8 calcium fluorescence; 0% at ATP EC20, 100% at ATP max | 0.02% of 360,000 active | activation, % at 3 µM;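 active = activation above the run cutoff, the mean activation of all test compounds plus 3 SD, cut at about 40% in these data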;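 note: peak over basal fluorescence ratio in a 140 s read after ATP addition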
CHRM1 agonist: agonists of human M1 muscarinic receptor. P11229. CHO-K1 hM1, Fluo-8 calcium fluorescence, agonist mode; 0% DMSO, 100% acetylcholine EC100. activation, % at 3 µM. 0.33% of 360,000 active;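 active = activation above the run's mean compound activation plus 3 SD, cut at about 16% in these data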;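 note: peak over basal fluorescence ratio within a 140 s kinetic read after compound addition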
Target sequence (P11229 whole entry, looked up): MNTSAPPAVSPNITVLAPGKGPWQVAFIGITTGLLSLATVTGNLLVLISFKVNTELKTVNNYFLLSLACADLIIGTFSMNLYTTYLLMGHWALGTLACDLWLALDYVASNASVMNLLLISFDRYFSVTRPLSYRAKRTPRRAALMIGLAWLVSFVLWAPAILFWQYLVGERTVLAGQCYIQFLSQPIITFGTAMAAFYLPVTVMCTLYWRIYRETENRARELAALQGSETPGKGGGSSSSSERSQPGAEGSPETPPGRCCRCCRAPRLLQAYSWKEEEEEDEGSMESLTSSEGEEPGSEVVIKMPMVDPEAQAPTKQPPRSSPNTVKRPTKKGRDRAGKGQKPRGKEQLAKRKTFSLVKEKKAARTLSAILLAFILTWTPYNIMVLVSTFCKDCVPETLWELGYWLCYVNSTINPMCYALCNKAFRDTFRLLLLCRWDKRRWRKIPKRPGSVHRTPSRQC
M1 ag parental: nonselective activator or artifact in parental CHO-K1 cells; Fluo-8 calcium fluorescence; scaled to maximal ATP response, vehicle zero; activation, % at 3 µM; 0.48% of 360,000 active; AID 602248; in the data active = activation above about 15%;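 note: untransfected CHO-K1 host cells lacking M1 receptor as counterscreen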
CHRM1 PAM: positive allosteric modulators of human M1 muscarinic receptor; activation, % at 3 µM; CHO-K1 hM1, Fluo-8 calcium fluorescence, ACh EC20; 0% = ACh EC20, 100% = maximal ACh; 0.088% of 360,000 active; P11229; AID 588819; in the data active = activation above about 19%, passing the limit was not always enough
CHRM1 antagonist: antagonists of human M1 muscarinic receptor. CHO-K1 hM1, Fluo-8 calcium fluorescence, ACh EC80 antagonist. inhibition, % at 3 µM. 1.3% of 360,000 active. AID 588852;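 active = percent inhibition above its own plate's cutoff, namely the mean of that plate's compound wells plus 3 SD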;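 note: peak over basal fluorescence ratio during 140 s after agonist addition; 0% = ACh EC80 plus DMSO and 100% = DMSO alone without agonist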
CHO-K1 Ca antag: M1 antagonist counterscreen hit in parental CHO-K1 cells | ATP-induced calcium, Fluo-8 fluorescence | inhibition, % at 3 µM | 0.6% of 360,000 active;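 active = inhibition above a per-plate cutoff, the plate's mean sample inhibition plus 3 SD, cut at about 24% in these data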;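 note: 0% = DMSO plus EC80 ATP and 100% = DMSO alone without ATP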
Starred values were filed as active, the others as inactive.

Results for O=C(CCC(=O)N(CC(=O)NC1CCCC1)c1ccccc1F)Nc1nccs1 ?
CHO-K1 Ca PAM: 9; CHRM1 agonist: -3; M1 ag parental: 1; CHRM1 PAM: 7; CHRM1 antagonist: -7; CHO-K1 Ca antag: -5

What do the screens show for `COC(=O)c1cc2c(cc1Cl)N1CCCCCC1=NS2(=O)=O`?
CHO-K1 Ca PAM: -21; CHRM1 agonist: -2; M1 ag parental: 0; CHRM1 PAM: -3; CHRM1 antagonist: 9; CHO-K1 Ca antag: 24*

Results for COc1cc2c(cc1Cl)/C(=C\CCN(C)C)c1ccccc1S2 ?
CHO-K1 Ca PAM: 24; CHRM1 agonist: -4; M1 ag parental: 3; CHRM1 PAM: -17; CHRM1 antagonist: 66*; CHO-K1 Ca antag: -7

What do the screens show for `CN(CC(=O)Nc1ccc(F)cc1)C(=O)COC(=O)c1cc(S(=O)(=O)N(C)C)ccc1N1CCCC1`?
CHO-K1 Ca PAM: 19; CHRM1 agonist: -4; M1 ag parental: 3; CHRM1 PAM: 5; CHRM1 antagonist: -9; CHO-K1 Ca antag: -16

How did COc1ccc(Cl)cc1NC(=O)NC(C)c1ccncc1 (stereo not drawn) do in these assays?
CHO-K1 Ca PAM: -7; CHRM1 agonist: -5; M1 ag parental: 0; CHRM1 PAM: 10; CHRM1 antagonist: -2; CHO-K1 Ca antag: 29*

What do the screens show for `NNC(=O)CCN1CCN(C(c2ccccc2)c2ccccc2)CC1`?
CHO-K1 Ca PAM: 14; CHRM1 agonist: -7; M1 ag parental: 0; CHRM1 PAM: -16; CHRM1 antagonist: 61*; CHO-K1 Ca antag: -15

Results for CC(=O)c1ccccc1NC(=O)COC(=O)CN1C(=O)C2CCCCC2C1=O (stereo not drawn) ?
CHO-K1 Ca PAM: 2; CHRM1 agonist: -3; M1 ag parental: 0; CHRM1 PAM: -1; CHRM1 antagonist: -2; CHO-K1 Ca antag: -13

How did CC1(C)Cc2noc(N)c2C(C)(C)N1O do in these assays?
CHO-K1 Ca PAM: -8; CHRM1 agonist: -3; M1 ag parental: 0; CHRM1 PAM: 8; CHRM1 antagonist: 7; CHO-K1 Ca antag: 25*

Results for CC(=O)c1c(C)[nH]c(C(=O)OCC(=O)Nc2cc(Cl)ccc2[N+](=O)[O-])c1C ?
CHO-K1 Ca PAM: -3; CHRM1 agonist: 9; M1 ag parental: 12; CHRM1 PAM: -20; CHRM1 antagonist: 25*; CHO-K1 Ca antag: 17

What do the screens show for `CC(C)(C)c1ccc(C(=O)N2CCC2(C)C(=O)NCc2ccc3c(c2)OCO3)cc1` (stereo not drawn)?
CHO-K1 Ca PAM: 8; CHRM1 agonist: -1; M1 ag parental: 3; CHRM1 PAM: -10; CHRM1 antagonist: -7; CHO-K1 Ca antag: -14

Results for Cc1ccc(S(=O)(=O)N2CCN(C(=O)COC(=O)C3CCC3)CC2)cc1 ?
CHO-K1 Ca PAM: 3; CHRM1 agonist: 0; M1 ag parental: 2; CHRM1 PAM: 11; CHRM1 antagonist: -23; CHO-K1 Ca antag: -10

What do the screens show for `Cc1ccc(Nc2nc(NCc3cccs3)nc3ccsc23)c(C)c1`?
CHO-K1 Ca PAM: 8; CHRM1 agonist: 6; M1 ag parental: 7; CHRM1 PAM: -15; CHRM1 antagonist: 13; CHO-K1 Ca antag: 8

What do the screens show for `Cc1cccc(N2C(=O)c3cccc4cccc(c34)C2=O)c1`?
CHO-K1 Ca PAM: 14; CHRM1 agonist: -1; M1 ag parental: 0; CHRM1 PAM: 11; CHRM1 antagonist: -16; CHO-K1 Ca antag: -16

What do the screens show for `COc1ccc(OC)c(NC(=O)CSc2ccc3nnc(-c4cccnc4)n3n2)c1`?
CHO-K1 Ca PAM: 9; CHRM1 agonist: -2; M1 ag parental: 2; CHRM1 PAM: 7; CHRM1 antagonist: 1; CHO-K1 Ca antag: -9

How did CC(C)(C)c1cc(NC(=O)C2(C)CCN2C(=O)c2ccccc2CCc2ccccc2)no1 (stereo not drawn) do in these assays?
CHO-K1 Ca PAM: 17; CHRM1 agonist: -4; M1 ag parental: 1; CHRM1 PAM: -4; CHRM1 antagonist: -8; CHO-K1 Ca antag: -16

How did Cc1ccc(C(C)C)c(OCCCCN2CCNCC2)c1 do in these assays?
CHO-K1 Ca PAM: 25; CHRM1 agonist: -8; M1 ag parental: 2; CHRM1 PAM: -3; CHRM1 antagonist: -7; CHO-K1 Ca antag: -15

How did O=C1CCCC/C1=C/Nc1ccc2c(c1)OCO2 do in these assays?
CHO-K1 Ca PAM: -7; CHRM1 agonist: -2; M1 ag parental: 0; CHRM1 PAM: -7; CHRM1 antagonist: 8; CHO-K1 Ca antag: 29*

What do the screens show for `O=Cc1cn(-c2ccccc2)nc1-c1ccccc1`?
CHO-K1 Ca PAM: 16; CHRM1 agonist: -5; M1 ag parental: 1; CHRM1 PAM: 7; CHRM1 antagonist: -11; CHO-K1 Ca antag: -13

What do the screens show for `O=C(c1ccccc1)N1N=C(c2ccc(F)cc2)CC1(O)C(F)(F)F` (stereo not drawn)?
CHO-K1 Ca PAM: -3; CHRM1 agonist: -6; M1 ag parental: -1; CHRM1 PAM: 7; CHRM1 antagonist: -6; CHO-K1 Ca antag: -14

What do the screens show for `Cc1ccc(/C=N/NC(=O)c2nnn(-c3nonc3N)c2-c2ccc3c(c2)OCO3)s1`?
CHO-K1 Ca PAM: 19; CHRM1 agonist: 25*; M1 ag parental: 22*; CHRM1 PAM: 1; CHRM1 antagonist: -1; CHO-K1 Ca antag: -13

How did COc1ccc(C(=O)NC2CC3CCCC(C2)N3Cc2ccccc2)cc1 (stereo not drawn) do in these assays?
CHO-K1 Ca PAM: -21; CHRM1 agonist: -9; M1 ag parental: 0; CHRM1 PAM: -12; CHRM1 antagonist: 10; CHO-K1 Ca antag: 3

How did COc1ccc(C(=O)Nc2ccc3ccccc3c2)cc1 do in these assays?
CHO-K1 Ca PAM: 16; CHRM1 agonist: -4; M1 ag parental: 1; CHRM1 PAM: 9; CHRM1 antagonist: -6; CHO-K1 Ca antag: -5

What do the screens show for `OC(c1cc(-c2ccc(C(F)(F)F)cc2)nc(C(F)(F)F)c1)C1CCCCN1` (stereo not drawn)?
CHO-K1 Ca PAM: 15; CHRM1 agonist: 16*; M1 ag parental: 18*; CHRM1 PAM: 15; CHRM1 antagonist: 6; CHO-K1 Ca antag: 14

Results for Cc1ccccc1OCC(=O)N/N=C1\SCC(=O)N1Cc1ccccc1 ?
CHO-K1 Ca PAM: 18; CHRM1 agonist: -6; M1 ag parental: 0; CHRM1 PAM: 6; CHRM1 antagonist: -10; CHO-K1 Ca antag: -9

What do the screens show for `CC(=O)N1CCN(c2ccc(NC(=S)NC(=O)COc3ccc(C(C)(C)C)cc3)cc2)CC1`?
CHO-K1 Ca PAM: 2; CHRM1 agonist: 0; M1 ag parental: 10; CHRM1 PAM: -9; CHRM1 antagonist: 26; CHO-K1 Ca antag: 23
